Source: PubChem BioAssay (National Center for Advancing Translational Sciences (NCATS))
Hits are enriched below; roughly 3.8% of the tested compounds scored in any of these assays.
Nrf2 block – inhibitors of Nrf2 signaling; A549 ARE-Fluc reporter, luciferase luminescence, 18-24 h; Potency, µM (titrated, usually from 46 µM), without a hit: at the highest dose activity change, negative = inhibition, usual class: inhibitors; 360,000 tested, 2.1% active; AID 504444; note: % is set by controls: 0 for no effect and ±100 for the full control effect; nearly all actives have a fitted effect of over 60% in size
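A549 ARE_Fluc cells (5000/well, 5% FBS OPTI-MEM) pre-incubated 2 h, then treated with compounds 18-24 h at 37C/5% CO2 in concentration-response. CellTiter-Fluor viability read first; BugLite luciferase luminescence after 15 min at room temperature gives Nrf2 activity.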
HepG2 viability – HepG2 cytotoxicity, counter-screen for TGF-b inhibitors; 410,000 tested, 0.76% active; AID 588856; Potency, µM (doses to about 46.1 µM), without a hit: at the top dose activity change, negative = cytotoxicity, actives largely listed as cytotoxic; HepG2 CAGA-GFP viability, ATP luminescence, 18 h
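CellTiter-Glo luminescence gave cytotoxicity after 18 hours at 37 degrees C. The cells were HepG2 CAGA-GFP in 1% FBS DMEM, stimulated with 500 pg/mL TGF-beta after compound addition. %Activity was normalised to no-cell wells (complete cell-killing) and DMSO (no toxicity), and curves were fitted and classified.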
ATXN2 expr inh – ATXN2 expression inhibition | HEK-293 ATXN2-luciferase reporter, luminescence, 24 h | Potency, µM (top dose mostly 57 µM), without a hit: top-dose activity change, negative = inhibition, usual class: inhibitors | 360,000 tested, 0.72% active; note: % is set by controls: 0 for no effect and ±100 for the full control effect; nearly all actives have a fitted effect of over 55% in size
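qHTS (up to 57 uM final) was run with 24 h compound exposure of reporter cells at 37 °C. Each well was multiplexed: SteadyGlo luminescence measured ATXN2-luciferase expression after a fluorogenic Gly-Phe-AFC viability readout (25 uM final).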
S2 tox – cell viability loss in ATXN counter-screen; S2 cells (HEK-293 line with an ATXN2-luciferase reporter) viability, CellTiter-Fluor protease fluorescence, 24 h; Potency, µM (highest dose often 56.7 µM), actives largely listed as cytotoxic; 400,000 tested, 0.49% active; note: nearly all actives have a fitted effect of over 40% in size
TGFb SMAD3 inh – blocks TGF-b signaling. HepG2 CAGA-GFP TGF-b/SMAD3 reporter, GFP fluorescence, 18 h; TGF-beta stimulated, 500 pg/mL final. 410,000 tested, 1.2% active. AID 588855. Potency, µM (top dose mostly 46.1 µM), for the others: at the highest dose activity, negative = inhibition, hits mostly inhibitors; note: % is set by controls: 0 for no effect and ±100 for the full control effect; nearly all actives have a fitted effect of over 65% in size
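Inhibition was scored as loss of TGF-beta-induced (500 pg/mL final, 18 hours, 37 degrees C) GFP in HEPG2 cells carrying a CAGA-GFP reporter, in DMEM with 1% FBS. Well GFP was summed per cell; Activity was normalised to unstimulated and stimulated DMSO wells, then concentration-response fitting.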
A549 tox-1 – A549 cytotoxicity, counter-screen for Nrf2 inhibitors; A549 ARE-Fluc cells, CellTiter-Fluor viability, 18-24 h; Potency, µM (doses to about 46 µM), inactives show at the top dose activity change, negative = cytotoxicity, actives largely listed as inhibitors; 390,000 tested, 0.16% active; note: % is set by controls: 0 for no effect and ±100 for the full control effect
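A549 ARE_Fluc cells in 5% FBS OPTI-MEM were exposed to compounds in concentration-response for 18-24 h at 37 deg C. Viability was read by CellTiter-Fluor fluorescence (Ex 405/Em 525) after 30 min, before the luciferase read.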
FLuc enzyme inh – blocks purified firefly luciferase in Nrf2 counterscreen. purified firefly luciferase, luminescence inhibition. 1,400 tested, 4% active. Potency, µM (highest dose often 57.5 µM), for inactives: at the highest dose activity change, negative = inhibition, most hits filed as inhibitors. shares compounds with Nrf2 block; note: % is set by controls: 0 for no effect and ±100 for the full control effect; nearly all actives have a fitted effect of over 65% in size
Target sequence (P08659 whole entry, looked up): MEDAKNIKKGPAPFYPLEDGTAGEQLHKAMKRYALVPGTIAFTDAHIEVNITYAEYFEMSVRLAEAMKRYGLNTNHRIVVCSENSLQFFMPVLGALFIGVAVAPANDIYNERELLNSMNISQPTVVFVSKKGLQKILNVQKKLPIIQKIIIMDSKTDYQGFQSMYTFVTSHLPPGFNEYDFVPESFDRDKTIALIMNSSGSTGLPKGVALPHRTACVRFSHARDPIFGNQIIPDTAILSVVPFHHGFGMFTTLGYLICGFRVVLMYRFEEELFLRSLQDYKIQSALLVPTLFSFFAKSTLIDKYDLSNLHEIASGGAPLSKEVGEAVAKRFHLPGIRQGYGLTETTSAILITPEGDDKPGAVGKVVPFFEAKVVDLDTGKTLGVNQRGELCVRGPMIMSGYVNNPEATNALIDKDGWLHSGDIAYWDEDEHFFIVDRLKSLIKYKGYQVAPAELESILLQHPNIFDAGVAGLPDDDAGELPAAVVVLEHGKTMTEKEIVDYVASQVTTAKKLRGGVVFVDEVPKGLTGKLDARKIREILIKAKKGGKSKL
A549 tox-2 – toxic to A549 ARE-Fluc cells in Nrf2 counterscreen; shares compounds with Nrf2 block; A549 ARE-Fluc cells, cytotoxicity counterscreen; Potency, µM (titrated, usually from 46.1 µM), without a hit: top-dose activity change, negative = cytotoxicity, actives largely listed as inhibitors; 1,400 tested, 2% active;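 note: cells exposed to compounds for 18 to 24 hours; % is set by controls: 0 for no effect and ±100 for the full control effect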
ARE-Fluc inh – Nrf2 inhibition confirmed, A549 ARE-luciferase | shares compounds with Nrf2 block | A549 ARE-firefly luciferase reporter, luminescence | 1,400 tested, 74% active | Potency, µM (series often up to 46.1 µM), without a hit: at the highest dose activity change, negative = inhibition, usual class: inhibitors | AID 720524; note: % is set by controls: 0 for no effect and ±100 for the full control effect; nearly all actives have a fitted effect of over 65% in size
* marks the source's active call; other numbers are inactive results; i = inactive; ? = inconclusive; . = no result shown; [ ] = another dose, or the depositor's remark. Calls come from the whole dose curve; as a rule, active = well fitted curve in the direction sought with a large enough effect; inconclusive = small, poorly fitted or top-dose-only effect, or another doubt; inactive = no such curve, though single readings can be large; an effect the other way counts as inactive or inconclusive. Potency is the fitted concentration of half-maximal effect.

SMILES	Nrf2 block	HepG2 viability	ATXN2 expr inh	S2 tox	TGFb SMAD3 inh	A549 tox-1	FLuc enzyme inh	A549 tox-2	ARE-Fluc inh
CN(C)CCCN1C(=O)c2cccc3cccc(c23)C1=O	?	0.6%	?	i	-29.0%	-13.6%	.	.	.
O=C(CN1C(=O)c2ccccc2C1=O)C(O)CN1C(=O)c2ccccc2C1=O (centres undefined)	.	-16.0%	5.9%	i	14.1%	.	.	.	.
CCOC(=O)Nc1cccc(OCC(=O)Nc2ccccc2OC)c1	?	-1.8%	-16.0%	i	3.8%	-5.9%	.	.	.
CC(=O)c1ccc(NC(=O)CSc2nc(=O)n(CCN3CCOCC3)c3c2CCC3)cc1	-1.0%	-7.7%	7.0%	i	10.5%	0.6%	.	.	.
O=S1(=O)c2ccccc2N(Cc2cccc(F)c2)c2ccccc21	?	-8.2%	-15.7%	i	-11.5%	6.6%	.	.	.
CCCCCCCCCCCCCCCC[n+]1ccc(/C=C/c2c[nH]c3ccccc23)cc1	.	-95.2%	.	.	190.0%	.	?	?	7.31µM*
O=S1(=O)CCC(NC(=S)N2CCOCC2)C1 (centres undefined)	18.9%	-1.7%	-0.6%	i	-3.9%	-1.4%	.	.	.
O=C(Nc1ccccc1N1CCCCC1)c1ccc(F)cc1	-5.4%	-12.6%	-23.9%	i	?	0.3%	.	.	.
CCN(CC(=O)NC(C)(C)C)C(=O)CCl	-18.4%	-0.4%	9.9%	?	-10.0%	-17.5%	.	.	.
Cc1ccc2c(c1)C(c1ccc(F)cc1)N(C(=O)C(C)C)CC(=O)N2 (centres undefined)	3.1%[9.27 µM]	-3.7%	?	i	-5.0%	4.6%	.	.	.
CC12C=CC(=O)C=C1CCC1C2C(=O)C[C@@]2(C)C1CCC2(O)C(=O)CO (some centres undefined)	?	1.0%	4.9%	i	7.3%	-2.6%	.	.	.
O=C(CSc1ncnc2c1cnn2-c1ccc(F)cc1)NC1CCCC1	5.17µM*	-2.4%	-12.4%	i	3.4%	0.7%	-11.0%	-0.2%	?
C=C1C[C@H]2[C@@H]3C=C(C)C4=CC(=O)CC[C@]4(C)[C@H]3CC[C@]2(C)[C@@]1(OC(C)=O)C(C)=O	?	12.3%	1.2%	i	2.7%	-5.1%	-0.8%	-9.4%	0.164µM*
CC(=O)N1c2ccc(S(=O)(=O)N3CCC(C(=O)Nc4cccc(C)n4)CC3)cc2CC1C (centres undefined)	1.46µM*	-45.9%	?	i	-18.4%	-15.3%	0.0%	-8.2%	5.8µM*
CCN(CC)c1ccc(/C=C/c2cc(Cl)nc3ccccc23)cc1	.	-27.7%	.	.	-4.7%	.	.	.	.
CCc1cccc(NC(=O)C2CCN(S(=O)(=O)c3ccc4c(c3)CC(C)N4C(C)=O)CC2)c1 (centres undefined)	7.31µM*	-32.0%	?	i	-31.4%	-18.6%	0.1%	-6.1%	9.2µM*
CC(=O)c1cccc(NC(=O)COC(=O)C2=COCCO2)c1	-0.1%	-21.0%	18.4%	i	-14.0%	0.2%	.	.	.
C[C@H]1NC(=O)[C@]2(C)[C@@H](c3ccccc3)[C@H]3COc4ccccc4[C@H]3N2C1=O	0.0%	-18.2%	-4.5%	i	3.2%	15.3%	.	.	.
Cc1cc(C(=O)NC2CCCc3c2cnn3-c2ccc(C)c(C)c2)n(C)n1 (centres undefined)	0.206µM*	-30.9%	-25.9%	i	-32.5%	-21.3%	-6.7%	-10.9%	0.0231µM*
O=C(Nc1nc(-c2cccs2)cs1)c1ccc(S(=O)(=O)N2CCCC2)cc1	9.2µM*	-15.8%	?	?	?	?	-18.9%	-19.0%	?
O=C(Nc1ccc2c(c1)OCO2)c1cnn2c(C(F)(F)F)cc(-c3ccco3)nc12	.	7.3%	-4.2%	i	4.0%	2.3%	.	.	.
O=S(=O)(Cc1ccccc1)N(O)c1ccccc1	12.1%	-0.6%	38.6%	i	1.8%	-1.2%	.	.	.
O=S(=O)(c1ccc2c(c1)OCCO2)N1CCC(c2nc3ccccc3s2)CC1	3.26µM*	-2.0%	-6.0%	i	?	-0.3%[1.84 µM]	-1.4%	-6.5%	-47.9%
COc1ccc(CCNC(=O)c2ccc(-c3cccc([N+](=O)[O-])c3)o2)cc1OC	?	-20.7%	-21.8%[11.3 µM]	.	13.4%	-0.7%	.	.	.
COc1ccc(-c2nc(CSCC(=O)N3CCN(c4ccccc4F)CC3)c(C)o2)cc1	5.8µM*	-34.9%	?	.	6.31µM*	?	-22.0%	-16.4%	9.2µM*
SMILES	Nrf2 block	HepG2 viability	ATXN2 expr inh	S2 tox	TGFb SMAD3 inh	A549 tox-1	FLuc enzyme inh	A549 tox-2	ARE-Fluc inh
COc1ccc(OCC(O)Cn2c(NCCO)nc3c2c(=O)n(C)c(=O)n3C)cc1 (centres undefined)	7.31µM*	-6.9%	.	.	-7.2%	-6.4%	0.9%	-2.8%	11.6µM*
NC(=O)c1ncn([C@@H]2O[C@H](CNCc3cccc(OC4CCCC4)c3)[C@@H](O)[C@H]2O)n1	5.5%	4.1%	6.0%	i	-21.2%	-8.9%	.	.	.
O=C(Nc1nc2c(F)cc(F)cc2s1)c1ccc([N+](=O)[O-])o1	14.6%	-24.6%	-2.4%	?	-0.7%	-1.5%	.	.	.
CC(C)NC(=O)C1(C)CCCN1C(=O)c1cc(C#N)cs1 (centres undefined)	.	-9.8%	3.4%	i	-1.9%	.	.	.	.
CCc1nc2ccc(C(=O)Nc3ccc(OC)c(OC)c3)cn2c1N(C)Cc1ccc(OC)cc1	.	-28.2%	?	?	0.3%	.	.	.	.
Cc1c(N)cc[n+](CC(=O)c2ccccc2)c1C	4.11µM*	-67.9%	-21.3%	i	0.0%	-16.6%	0.2%	-8.8%	14.6µM*
Cc1ccc(S(=O)(=O)N2CCCC2)cc1C(=O)NCCN1CCOCC1	8.5%	2.3%	-1.7%	i	16.2%	-5.9%	.	.	.
O=C1C=CCC(/C=C/c2ccccc2)O1 (centres undefined)	2.59µM*	12.6µM*	5.01µM*	?	?	-16.4%	-9.1%	?	1.3µM*
